# Most compounds without a hit are left out; they make up all but 4.8% or so of the library.
# Rev-erbA mod – modulators of human Rev-erb alpha DNA binding. activity, % at 10 µM. Rev-erbα–FITC-DNA binding, fluorescence polarization, 90 min. P20393. 370,000 compounds, 0.79% hits;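 active means activity above about 14%, limit read from the data; passing the limit was not always enough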
# Target sequence (P20393 whole entry, looked up): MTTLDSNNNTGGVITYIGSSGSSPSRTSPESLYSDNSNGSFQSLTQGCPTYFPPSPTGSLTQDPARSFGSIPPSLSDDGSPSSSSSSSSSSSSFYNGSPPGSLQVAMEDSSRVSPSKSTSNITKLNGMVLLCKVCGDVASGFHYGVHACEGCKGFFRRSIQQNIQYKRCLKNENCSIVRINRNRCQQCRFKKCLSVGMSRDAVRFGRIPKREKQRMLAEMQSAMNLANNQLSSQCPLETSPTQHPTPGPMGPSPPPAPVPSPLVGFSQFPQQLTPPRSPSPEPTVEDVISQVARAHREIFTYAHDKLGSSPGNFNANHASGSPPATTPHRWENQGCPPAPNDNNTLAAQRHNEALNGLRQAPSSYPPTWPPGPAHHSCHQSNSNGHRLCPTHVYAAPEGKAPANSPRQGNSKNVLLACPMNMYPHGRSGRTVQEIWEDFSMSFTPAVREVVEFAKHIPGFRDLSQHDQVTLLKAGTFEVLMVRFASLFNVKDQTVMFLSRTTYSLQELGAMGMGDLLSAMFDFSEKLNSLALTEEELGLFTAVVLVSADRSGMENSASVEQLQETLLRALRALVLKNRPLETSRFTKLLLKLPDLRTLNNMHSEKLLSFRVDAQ
# hcDAF-12 act – activates DAF-12 receptor from parasite H. contortus | AID 652067 | activation, % at 6.8 µM | HEK293 hcDAF-12 lit1-tk-luc reporter, luminescence; 0% DMSO, 100% Δ7-dafachronic acid | 370,000 compounds, 1.4% hits;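 active means activation above the mean of all tested compounds plus 3 SD, cut at about 5.5% in these data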
# hgDAF12 agonist – hgDAF-12 agonism, primary luciferase screen. HEK293 GAL4-hgDAF12 UAS-luciferase reporter, agonist luminescence; normalized to butyrate control. 370,000 compounds, 1.8% hits. activation, % at 6.8 µM. AID 687014;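 active means activation above a cutoff set at the mean of all screened compounds plus 3 SD, cut at about 10% in these data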
# ssDAF-12 act – activators of S. stercoralis DAF-12 nuclear receptor; activation, % at 6.8 µM; AID 652126; HEK293 ssDAF-12/GRIP1 lit1-tk-luc reporter, luminescence; % of 3 µM dafachronic acid response; 370,000 compounds, 1% hits;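 active means activation above the mean over all tested compounds plus 3 SD, cut at about 0.9% in these data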
# DAX1 inh-1 – inhibits human nuclear receptor DAX1 | inhibition, % at 6.75 µM | HEK293 Gal4-DAX1 luciferase reporter, luminescence | P51843 | 340,000 compounds, 0.99% hits;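 active means inhibition above the mean over all tested compounds plus 3 SD, cut at about 4.2% in these data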;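 further: inhibition shows as a rise in luminescence from relieved DAX1 repression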
# DAX1 inh-2 – DAX1 (NR0B1) inhibition, primary screen; HEK293T StAR-luciferase reporter, SF-1/DAX-1 repression relief; 370,000 compounds, 1.1% hits; AID 652010; inhibition, % at 6.8 µM;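 active means inhibition above the mean over all tested compounds plus 3 SD, cut at about 3.6% in these data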;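 further: higher inhibition means more luminescence from relief of DAX-1 repression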
# Numbers stand for hits; n = inactive; x = not tested or not shown.
SMILES,Rev-erbA mod,hcDAF-12 act,hgDAF12 agonist,ssDAF-12 act,DAX1 inh-1,DAX1 inh-2
C#CCN(Cc1ccco1)C(=O)c1nnc2c3cc(OC)ccc3n(S(=O)(=O)c3ccc(OC)cc3)c2n1,n,n,n,n,x,n
Cc1csc2ncc(C(=O)Nc3ccccc3F)c(=O)n12,n,6.2,n,n,n,n
O=[N+]([O-])c1ccc(NN=Cc2ccc(O)cc2)nc1,n,n,13,n,6.0,n
FC(F)(F)c1cccc(N2CCN(C(=S)Nc3nccc4ccccc34)CC2)c1,n,n,n,n,x,x
Cc1ccc(C)c(S(=O)(=O)NCC(=O)N2CCCC2)c1,n,n,n,n,n,n
COc1ccccc1CNc1ccc2c(c1)OC[C@H](CC(C)C)NS2(=O)=O,n,n,n,n,x,n
COC(=O)[C@]12C[C@H](CC(=O)NCc3cccc4ccccc34)C(=O)N(CCc3ccc(OC)c(OC)c3)C1=C[C@H](C(C)(C)C)O[C@@H]2C,n,n,n,n,x,n
Cc1cc(C(=O)Nc2cccc(C(=O)O)c2)c(C)o1,n,n,n,n,n,n
O=C(O)c1ccc2c(c1)N(Cc1ccc(F)cc1)C(=O)c1ccccc1S2,n,n,n,n,5.0,n
COc1ccc(CCN(C)C(=O)CCc2nnc(-c3ccccc3)o2)cc1OC,n,n,11.2,n,n,n
Cc1cccc(OC[C@@H](O)CN2CCC(C(O)(c3ccccc3)c3ccccc3)CC2)c1,n,n,n,n,x,n
O=C1CCCC2=C1[C@@]1(O[C@H]3C=CC=CN23)C(=O)N(c2ccccc2)c2ccccc21,n,n,n,n,x,n
CC[C@]12c3[nH]c4ccccc4c3CCN1C(=O)C(CC(=O)NCc1ccco1)C[C@@H]2C(=O)N1CCN(C(=O)c2ccco2)CC1 (stereo not given in full),n,n,n,n,5.8,n
Cc1cc2nc(-c3ccccc3)c(Cc3cccc(Cl)c3)n2c(C)c1Br,n,n,11,n,x,n
O=C(NNC(=O)c1cc(Cl)nc2ccccc12)c1ccccc1F,n,n,n,1.1,n,n
Cc1nc(Cl)sc1C(=O)Nc1ccc(C(C)(C)C)cc1,n,n,n,n,5.2,n
O=C(NC1=NCCS1)c1ccc(Cl)cc1,n,5.7,n,n,n,n
COc1ccc(-n2nnc3c(SCC(=O)N4CCCc5ccccc54)ncnc32)cc1,n,n,n,n,6.3,n
COc1cc(CN2CCC(CCC(=O)NC3CC3)CC2)cc(Cl)c1OC,n,n,n,n,5.2,n
COCCCN1C(=O)[C@H](CC(=O)NCC2CCCCC2)[C@]2(C(=O)OC)CCCCC=C12,n,n,n,n,x,n
COc1cc(Cl)ccc1OCc1cc(C(=O)N2CCN(C)CC2)no1,n,n,n,n,n,n
CC(C)n1c(O)c(N=NC(=O)C2COc3ccccc3O2)c2ccccc21 (stereo not given),n,n,n,1.1,n,n
O=C(O)CCCCN1C(=O)C=CC1=O,n,n,n,n,x,n
C=CCN1C(=O)[C@@H](CC(=O)NCc2cccc3ccccc23)[C@]2(C(=O)OC)CCCCC=C12,n,n,n,n,x,n
Cc1nc2c(ccc3nc(NC(=O)Cc4cccc5ccccc45)sc32)s1,n,n,n,n,n,n
SMILES,Rev-erbA mod,hcDAF-12 act,hgDAF12 agonist,ssDAF-12 act,DAX1 inh-1,DAX1 inh-2
O=[N+]([O-])c1ccc(NN=CCCc2ccccc2)nc1,n,n,13,n,n,n
CC(=O)N1CCN(C(=O)CCn2nnc3ccccc32)CC1,n,n,n,n,x,n
Cc1scc(C(=O)N/N=C/c2ccc(OC(C)C)cc2)c1C,n,n,n,n,n,n
O=C(COc1cc2oc(=O)c3c(c2cc1Cl)CCCC3)N1C[C@H]2C[C@@H](C1)c1cccc(=O)n1C2,n,n,n,n,5.7,n
CCOC(=O)c1cccc(NC(=O)c2cc3ccccc3o2)c1,n,n,11,n,n,n
CC1(C)CC(=O)C2=C(C1)Nc1cc3c(cc1C2c1ccc2c(c1)OCO2)OCO3 (stereo not given),n,n,n,n,5.3,n
Cc1sc(CO)c(Sc2ccccc2)c1C(=O)O,n,6.0,n,n,x,n
CCOC(=O)c1ccc(NC(=O)NC2=NCCS2)cc1,n,n,11.2,n,n,n
COc1ccccc1N(C(C)=O)c1nc(C)cc(C)c1C#N,n,n,n,n,n,n
Cc1cccc(NC(=O)COc2ccc3c(c2)CCC3)n1,n,n,n,n,n,3.8
